The values below come from PubChem BioAssay (NCATS).

The structures appear in SMILES notation. Several values for one entry are separate records, joined by “and”; a condition that tells them apart may be missing. Equal entries are not always repeated. Records with an inconclusive call do not appear. Activity calls are given as the source filed them. Unless noted, calls follow the shape of the full dose curve.

The target in assay [1] is Estrogen receptor (Homo sapiens) (UniProt P03372). In words: qHTS assay for small molecule antagonists of estrogen receptor alpha signaling (AID 588513; active = well fitted curve in the direction sought with a large enough effect in the signal ratio, with a control signal flat, not every such curve was filed as active; the % refers to the signal ratio; also: % is scaled to controls: 0 for no effect and ±100 for the full control effect). In a few lines: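 Fluorescence from CCF4 substrate after 2 h at room temperature gave reporter activity; cells had been exposed to compound and 0.5nM 17-beta-estradiol for 18 h at 37 C. Hill-equation fitting yielded IC50 and maximal response.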
Sequence of Estrogen receptor (Homo sapiens) (P03372 whole entry, looked up): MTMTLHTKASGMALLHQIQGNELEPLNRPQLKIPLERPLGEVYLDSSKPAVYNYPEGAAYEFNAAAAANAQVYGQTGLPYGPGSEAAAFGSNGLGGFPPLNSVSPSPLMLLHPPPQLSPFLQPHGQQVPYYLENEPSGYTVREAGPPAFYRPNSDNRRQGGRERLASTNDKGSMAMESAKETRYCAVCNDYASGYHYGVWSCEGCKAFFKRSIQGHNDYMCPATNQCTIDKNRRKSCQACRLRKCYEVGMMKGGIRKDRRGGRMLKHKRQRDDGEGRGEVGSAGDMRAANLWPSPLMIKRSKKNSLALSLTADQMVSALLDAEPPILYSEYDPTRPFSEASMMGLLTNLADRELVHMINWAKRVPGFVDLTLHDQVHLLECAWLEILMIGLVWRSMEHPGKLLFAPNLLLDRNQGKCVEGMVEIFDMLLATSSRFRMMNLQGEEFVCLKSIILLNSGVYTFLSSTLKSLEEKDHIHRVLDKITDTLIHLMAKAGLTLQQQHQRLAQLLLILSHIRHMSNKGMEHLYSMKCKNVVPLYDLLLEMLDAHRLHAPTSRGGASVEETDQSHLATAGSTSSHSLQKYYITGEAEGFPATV
Background: Quantitative high-throughput screening tests each substance at several concentrations.

The target is the same in assay [2]. As to the kind of experiment: qHTS assay for small molecule agonists of estrogen receptor alpha signaling (AID 588514). Also: nearly all actives have a fitted effect of over 70% in size. Also: potency is read from the fitted curve at half-maximal effect.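 As to activation: 0% = vehicle only and 100% = reference agonist.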 In a few lines: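 ER-alpha-UAS-bla GripTite HEK 293 cells in medium with 2% charcoal/dextran-treated FBS were treated with compound titrations at 37 C for 18 hrs; beta-lactamase reporter read by CCF4 fluorescence after 2 hrs at RT.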
The target of assay [3] is Peroxisome proliferator-activated receptor delta (Homo sapiens) (UniProt Q03181). In words: qHTS assay for small molecule agonists of peroxisome proliferator-activated receptor delta signaling (AID 588534).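 Also: 0% = DMSO basal wells and 100% = positive control agonist at 10 µM.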 In a few lines: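 Cell-based beta-lactamase reporter assay run in agonist mode: cells seeded and incubated 5 hrs at 37 C, compounds added and incubated 18 hrs at 37 C. CCF4 dye fluorescence read after 2 hrs at RT; EC50 and efficacy from Hill fits.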
Sequence of Peroxisome proliferator-activated receptor delta (Homo sapiens) (Q03181 whole entry, looked up): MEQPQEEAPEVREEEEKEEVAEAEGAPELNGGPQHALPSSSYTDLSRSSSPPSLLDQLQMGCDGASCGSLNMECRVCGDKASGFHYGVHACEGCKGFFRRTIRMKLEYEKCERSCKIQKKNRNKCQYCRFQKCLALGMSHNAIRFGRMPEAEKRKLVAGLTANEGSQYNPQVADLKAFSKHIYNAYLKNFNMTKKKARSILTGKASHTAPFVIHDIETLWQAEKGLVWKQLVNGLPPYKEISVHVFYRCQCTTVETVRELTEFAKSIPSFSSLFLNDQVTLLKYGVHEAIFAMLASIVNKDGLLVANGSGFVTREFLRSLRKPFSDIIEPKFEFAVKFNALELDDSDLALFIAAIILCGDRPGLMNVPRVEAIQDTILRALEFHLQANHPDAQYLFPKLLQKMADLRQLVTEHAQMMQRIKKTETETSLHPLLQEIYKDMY

The target of assay [4] is Retinoic acid receptor RXR-alpha (Homo sapiens) (UniProt P19793). In words: qHTS assay for small molecule agonists of retinoid X receptor alpha signaling (AID 588544).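 Also: 0% = DMSO basal wells and 100% = reference agonist.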
Sequence of Retinoic acid receptor RXR-alpha (Homo sapiens) (P19793 whole entry, looked up): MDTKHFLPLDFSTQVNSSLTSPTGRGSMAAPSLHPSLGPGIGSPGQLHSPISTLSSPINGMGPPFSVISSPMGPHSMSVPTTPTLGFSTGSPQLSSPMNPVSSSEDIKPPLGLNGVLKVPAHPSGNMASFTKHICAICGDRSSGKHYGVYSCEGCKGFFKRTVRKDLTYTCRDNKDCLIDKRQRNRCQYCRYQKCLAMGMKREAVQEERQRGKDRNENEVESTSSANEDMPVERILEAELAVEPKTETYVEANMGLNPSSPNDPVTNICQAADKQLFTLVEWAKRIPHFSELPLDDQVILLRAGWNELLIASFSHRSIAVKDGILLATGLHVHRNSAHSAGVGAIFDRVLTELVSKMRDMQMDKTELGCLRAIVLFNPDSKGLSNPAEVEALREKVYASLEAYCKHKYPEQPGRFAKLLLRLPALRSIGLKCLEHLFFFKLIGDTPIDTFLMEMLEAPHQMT
In assay [5] the target is Thyroid hormone receptor beta (Homo sapiens) (UniProt P10828). As to the kind of experiment: qHTS assay for small molecule agonists of thyroid hormone receptor beta signaling (AID 588545).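 Also: 0% = DMSO only and 100% = 10 nM T3.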 The gist of the method: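 Stimulation of a TR-driven beta-lactamase reporter was quantified in GripTite HEK 293 cells. Compound series ran for 18 hrs; curves were normalized to T3 and DMSO controls and fitted to yield EC50.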
Sequence of Thyroid hormone receptor beta (Homo sapiens) (P10828 whole entry, looked up): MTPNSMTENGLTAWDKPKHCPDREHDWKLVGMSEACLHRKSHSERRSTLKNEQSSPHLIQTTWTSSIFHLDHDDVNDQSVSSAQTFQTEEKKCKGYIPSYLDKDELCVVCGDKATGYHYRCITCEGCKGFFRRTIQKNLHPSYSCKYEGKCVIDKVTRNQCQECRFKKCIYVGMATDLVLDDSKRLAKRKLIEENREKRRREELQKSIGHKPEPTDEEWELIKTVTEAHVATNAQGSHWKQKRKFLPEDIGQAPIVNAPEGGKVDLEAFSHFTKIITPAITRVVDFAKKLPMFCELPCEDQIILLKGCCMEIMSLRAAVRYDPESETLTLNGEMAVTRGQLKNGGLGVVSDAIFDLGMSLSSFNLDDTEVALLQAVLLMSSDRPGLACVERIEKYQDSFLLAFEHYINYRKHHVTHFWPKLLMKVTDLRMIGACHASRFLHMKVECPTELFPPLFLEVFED

Assay [6] in a line: qHTS assay for small molecule antagonists of retinoid X receptor alpha signaling (AID 588546; active = well fitted inhibition curve with a large enough effect in the signal ratio, with a control signal flat, not every such curve was filed as active; the % refers to the signal ratio; also: potency is read from the fitted curve at half-maximal effect). The conditions noted are these: HEK293T RXRa-UAS-bla, beta-lactamase ratio, antagonist mode; measured here: W530 green channel, cytotoxicity proxy. The gist of the method: (§1)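 Beta-lactamase reporter inhibition, read as CCF4 fluorescence ratio (ex 405, em 460/530 nm) after 2 h at RT. HEK293T UAS-bla cells, 2500/well, were stimulated with 9-cis-RA at 500 or 100 nM final alongside test compound for 18 h at 37 C.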

Assay [7] concerns the target Retinoic acid receptor RXR-alpha (Homo sapiens) (UniProt P19793). The description is as above. The following applies: HEK293T RXRa-UAS-bla, beta-lactamase ratio, antagonist mode. In a few lines: as §1
Assay [8] has as its target Thyroid hormone receptor beta (Homo sapiens) (UniProt P10828). In words: qHTS assay for small molecule antagonists of thyroid hormone receptor beta signaling (AID 588547; active = well fitted inhibition curve with a large enough effect in the signal ratio, with a control signal flat, not every such curve was filed as active; the % refers to the signal ratio;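 also: cells stimulated with 0.4 nM T3 agonist during compound exposure; series mostly up to about 77 µM; % is scaled to controls: 0 for no effect and ±100 for the full control effect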). The following applies: TR-UAS-bla HEK293, beta-lactamase ratio, antagonist mode, 18 h. In a few lines:
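TR-UAS-bla GripTite HEK293 cells in 2% charcoal/dextran FBS medium; compounds 0.59 nM to 92 uM with T3 at 0.4nM final, 18 h at 37 C. Beta-lactamase read by CCF4 fluorescence (460/530 nm); Hill fits gave IC50 and efficacy.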

Assay [9] is described as follows: qHTS assay for small molecule activators of the p53 signaling pathway (AID 651743; active = well fitted activation curve with a large enough effect in the signal ratio, not every such curve was filed as active; the % refers to the signal ratio; also: series mostly up to about 92 µM; % of control where 0% means no effect). The conditions noted are these: HCT-116 p53RE-bla, beta-lactamase FRET ratio, 16 h; activation: stronger effect = higher value. In a few lines:
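HCT-116 p53RE-bla, 4,000 cells/well; 5 h settle; cpd/DMSO 16 h, 37 C; LiveBLAzer B/G 2 h RT; fluorescence intensity.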

In assay [10] the target is Peroxisome proliferator-activated receptor alpha (Homo sapiens) (UniProt Q07869). In words: qHTS assay for small molecule agonists of the peroxisome proliferator-activated receptor alpha (PPARalpha) signaling pathway (AID 651778; active = well fitted curve in the direction sought with a large enough effect; an effect the other way counts as inactive or inconclusive; also: % of control where 0% means no effect). The following applies: PathHunter PPARalpha complementation, chemiluminescence, 6 h; max response: stronger effect = higher value. The gist of the method:
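Enzyme-fragment complementation assay in which ligand-bound PPARalpha translocates and forms an active enzyme that generates chemiluminescence. Cells were plated overnight, exposed to compound for 6 hr at 37 C, and then given detection reagent for 60 min at room temperature.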

Assay [11] in a line: qHTS assay for small molecule agonists of the antioxidant response element (ARE) signaling pathway measured by Nrf2-dependant transcriptional activity - cell viability counter screen (AID 720653; active = well fitted curve in the direction sought with a large enough effect in the repeat runs; an effect the other way counts as inactive or inconclusive; also: % is scaled to controls: 0 for no effect and ±100 for the full control effect). The following applies: ARE-bla HepG2 viability, CellTiter-Glo ATP luminescence, 16 h; max response: stronger effect = lower value. In a few lines:
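ARE-bla HepG2 cells treated with compounds for 16 h at 37C; this counter screen measures viability as intracellular ATP by CellTiter-Glo luminescence after 30 min at room temperature.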

Assay [12] in a line: qHTS assay for cell viability of HEK293 cells (AID 743288; active = well fitted curve in the direction sought with a large enough effect; an effect the other way counts as inactive or inconclusive; also: % is scaled to controls: 0 for no effect and ±100 for the full control effect; nearly all actives have a fitted effect of over 50% in size). The following applies: ATP luminescence (CellTiter-Glo), 18 h; max response: stronger effect = lower value. In a few lines: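 HEK293 parental, 2,000 cells/well; ≥5 h pre-incubation 37 C; pintool compound addition; 18 h, 37 C; CellTiter-Glo 30 min RT; luminescence read.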
A short description of assay [13]: qHTS assay for cell viability of the p53RE-bla HCT-116 cell line (AID 743292; active = well fitted curve in the direction sought with a large enough effect; an effect the other way counts as inactive or inconclusive; also: % is scaled to controls: 0 for no effect and ±100 for the full control effect; nearly all actives have a fitted effect of over 55% in size). The gist of the method:
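ATP-based luminescent viability (CellTiter-Glo, 30 min RT) after 16 h compound treatment at 37 C of p53RE-bla HCT-116 cells, seeded at 4,000 cells/well and rested 5 h before dosing.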

The target of assay [14] is Peroxisome proliferator-activated receptor gamma (Homo sapiens) (UniProt P37231). In words: qHTS assay for small molecule antagonists of peroxisome proliferator-activated receptor gamma signaling (AID 588537; active = well fitted inhibition curve with a large enough effect in the signal ratio, with a control signal flat, not every such curve was filed as active; the % refers to the signal ratio;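 also: reporter cells co-stimulated with 50 nM rosiglitazone agonist during compound treatment; % of control where 0% means no effect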). In a few lines: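 Step one: plate 3000 HEK293 UAS-bla cells per well in medium with 1% stripped serum and hold 6-6.5 h at 37 C. Step two: add compound and 50 nM agonist for 16 h. Step three: CCF4 loading, fluorescence read.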
Sequence of Peroxisome proliferator-activated receptor gamma (Homo sapiens) (P37231 whole entry, looked up): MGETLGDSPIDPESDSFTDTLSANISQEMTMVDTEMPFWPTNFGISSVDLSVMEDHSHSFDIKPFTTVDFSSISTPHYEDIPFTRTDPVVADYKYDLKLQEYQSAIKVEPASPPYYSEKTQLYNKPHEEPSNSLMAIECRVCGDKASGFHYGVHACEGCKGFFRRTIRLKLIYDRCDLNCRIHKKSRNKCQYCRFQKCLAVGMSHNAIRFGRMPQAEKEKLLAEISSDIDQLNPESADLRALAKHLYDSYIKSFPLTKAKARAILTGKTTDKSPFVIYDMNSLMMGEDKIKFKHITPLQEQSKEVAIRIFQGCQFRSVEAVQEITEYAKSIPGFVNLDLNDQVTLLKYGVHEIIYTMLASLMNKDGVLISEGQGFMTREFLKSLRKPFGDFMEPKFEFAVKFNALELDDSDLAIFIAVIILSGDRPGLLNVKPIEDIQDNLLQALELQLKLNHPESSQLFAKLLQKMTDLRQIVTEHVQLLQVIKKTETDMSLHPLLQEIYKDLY

Assay [15] concerns the target Vitamin D3 receptor (Homo sapiens) (UniProt P11473). In words: qHTS assay for small molecule antagonists of vitamin D receptor signaling (AID 588541).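 Also: receptor activated by calcitriol during compound treatment; series mostly up to about 77 µM; % is scaled to controls: 0 for no effect and ±100 for the full control effect.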 In a few lines:
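VDR-UAS-bla HEK293T cells in 2% charcoal-stripped FBS were stimulated with 1-alpha,25-dihydroxyvitamin D3 (3 nM final) plus compound for 16 h at 37 C. The beta-lactamase CCF4 readout was normalized to 50 nM agonist and DMSO, and Hill fits gave IC50.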

The target is the same in assay [16]. In words: qHTS assay for small molecule agonists of vitamin D receptor signaling (AID 588543).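 Also: 0% = DMSO basal and 100% = reference agonist control.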 The gist of the method: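 Reporter cells (HEK293T, VDR-UAS-bla) were seeded in medium with 2% charcoal-stripped serum and incubated 5 h, then compounds in concentration series were added for 16 h at 37 °C. Stimulation was scaled between DMSO basal and 50 nM 1α,25-dihydroxyvitamin D3.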

The nature of assay [17]: qHTS assay for environmental chemicals that activate the Aryl hydrocarbon Receptor (AhR) signaling pathway (AID 651777; active = well fitted curve in the direction sought with a large enough effect; an effect the other way counts as inactive or inconclusive; also: % of control where 0% means no effect; nearly all actives have a fitted effect of over 15% in size). The conditions noted are these: 1A2-DRE human hepatoma cells, luciferase, 24 h; activation: stronger effect = higher value. The gist of the method: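 Luminescence (One-Glo, 30 min, room temperature) reports AhR-driven luciferase in stably transfected human hepatoma cells bearing DRE and CYP1A2 promoter. Cells (1,200/well) were treated with compound for 24 hr at 37 C in qHTS format.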

Assay [18] concerns the target Nuclear receptor subfamily 1 group I member 2 (Rattus norvegicus) (UniProt Q9R1A7). In words: qHTS assay for small molecule activators of the rat pregnane X receptor (rPXR) signaling pathway (AID 651751; call rule not given here; also: 0% is about no effect). The following applies: rPXR reporter cells, luciferase (One-Glo), 24 h.
A short description of assay [19]: qHTS assay for small molecule agonists of the antioxidant response element (ARE) signaling pathway measured by Nrf2-dependant transcriptional activity (AID 720636; active = well fitted curve in the direction sought with a large enough effect in the repeat runs; an effect the other way counts as inactive or inconclusive; also: % of control where 0% means no effect). The gist of the method: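 Nrf2-dependent transcription read as ONE-Glo luciferase signal from ARE-luc HepG2 reporter cells after 16 hr compound treatment at 37 C, 5% CO2, in assay medium with 1% dialyzed FBS.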

The target in assay [20] is Peroxisome proliferator-activated receptor gamma (Homo sapiens) (UniProt P37231). As to the kind of experiment: qHTS assay for small molecule agonists of peroxisome proliferator-activated receptor gamma signaling (AID 588536; active = well fitted curve in the direction sought with a large enough effect in the signal ratio, with a control signal flat, not every such curve was filed as active; the % refers to the signal ratio;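 also: 0% = DMSO basal wells and 100% = rosiglitazone at 2 µM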). The gist of the method:
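Ratiometric blue/green fluorescence (405 nm excitation; 460 and 530 nm emission) from CCF4-loaded HEK293 reporter cells serves as signal. Exposure to test compounds lasts 16 h at 37 C in medium containing 1% charcoal/dextran-treated serum.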

Sequence of Peroxisome proliferator-activated receptor alpha (Homo sapiens) (Q07869 whole entry, looked up, the tested form may be a part): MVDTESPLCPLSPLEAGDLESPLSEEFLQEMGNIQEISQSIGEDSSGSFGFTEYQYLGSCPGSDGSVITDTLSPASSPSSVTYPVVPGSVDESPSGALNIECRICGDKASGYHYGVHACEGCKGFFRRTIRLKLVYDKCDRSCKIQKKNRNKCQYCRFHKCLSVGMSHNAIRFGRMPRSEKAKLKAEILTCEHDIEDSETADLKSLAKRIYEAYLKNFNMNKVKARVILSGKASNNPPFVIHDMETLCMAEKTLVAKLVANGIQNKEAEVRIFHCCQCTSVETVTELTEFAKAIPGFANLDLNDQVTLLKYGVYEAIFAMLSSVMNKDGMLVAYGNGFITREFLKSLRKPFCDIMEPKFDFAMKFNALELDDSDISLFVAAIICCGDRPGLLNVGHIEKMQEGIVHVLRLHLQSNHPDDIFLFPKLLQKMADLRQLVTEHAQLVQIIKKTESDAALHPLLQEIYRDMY
Sequence of Vitamin D3 receptor (Homo sapiens) (P11473 whole entry, looked up): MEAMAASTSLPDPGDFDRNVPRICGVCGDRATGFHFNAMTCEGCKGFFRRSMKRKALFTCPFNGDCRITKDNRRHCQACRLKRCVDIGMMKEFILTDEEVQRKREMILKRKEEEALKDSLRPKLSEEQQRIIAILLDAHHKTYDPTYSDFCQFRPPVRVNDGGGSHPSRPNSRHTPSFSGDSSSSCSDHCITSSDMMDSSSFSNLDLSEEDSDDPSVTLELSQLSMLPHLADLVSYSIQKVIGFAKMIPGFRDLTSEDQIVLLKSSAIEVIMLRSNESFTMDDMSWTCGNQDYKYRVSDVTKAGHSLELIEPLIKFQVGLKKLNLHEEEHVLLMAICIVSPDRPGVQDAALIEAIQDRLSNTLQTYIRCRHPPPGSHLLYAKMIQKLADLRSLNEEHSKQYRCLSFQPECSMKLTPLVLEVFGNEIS
Sequence of Nuclear receptor subfamily 1 group I member 2 (Rattus norvegicus) (Q9R1A7 whole entry, looked up): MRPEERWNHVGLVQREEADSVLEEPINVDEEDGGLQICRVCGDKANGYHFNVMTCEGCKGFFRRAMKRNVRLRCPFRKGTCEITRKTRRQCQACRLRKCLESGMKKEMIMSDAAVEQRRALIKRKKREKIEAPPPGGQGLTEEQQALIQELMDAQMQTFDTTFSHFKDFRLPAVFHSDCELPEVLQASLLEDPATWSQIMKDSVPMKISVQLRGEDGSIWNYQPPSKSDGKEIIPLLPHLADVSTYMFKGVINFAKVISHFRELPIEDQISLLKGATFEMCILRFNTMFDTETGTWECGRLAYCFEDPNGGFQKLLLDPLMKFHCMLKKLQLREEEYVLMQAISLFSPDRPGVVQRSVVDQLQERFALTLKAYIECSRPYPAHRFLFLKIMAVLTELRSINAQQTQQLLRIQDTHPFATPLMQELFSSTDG

Consider `Cc1ccccc1C(=O)Nc1cccc(OC(C)C)c1`, for which the Potency entry in [1], in assay [2], in [4], in assay [5] and in assay [13] was “inactive” each time. Besides, in assay [3], the call was inactive. For the same molecule, the max response in assay [6] was -1.03%; in assay [7] it was -11.3% (inactive); in [10] it was -0.819% (inactive); in assay [11], -14.9% (inactive); in assay [12] it was -16% (inactive). For the same molecule, in assay [8], the activity change % (negative = inhibition) was 5.62% (inactive). Also, the activation in assay [9] was -3.37% (inactive).
As to `CCC[CH2][Sn]([CH2]CCC)([O]C(C)=O)[O]C(C)=O`, the Potency entry in assay [1], in assay [14], in assay [15], in [4], in assay [5] and in assay [13] was “inactive” in each case. Further, the Potency is 0.794 µM (active) in [2] and 22.4 µM (active) in [7]. Also, the outcome in assay [3] and in assay [16] was inactive. Further, the max response in assay [6] is 2.17%; in assay [10], -2.27% (inactive); in [11] it was -3.33% (inactive); in assay [18], -0.354% (inactive). In assay [8], the activity change % (negative = inhibition) is -21.2% (inactive). In addition, the activation in assay [9] was 4.26% (inactive); in assay [17] it was -0.036% (inactive).
Regarding `NS(=O)(=O)C(F)(F)C(F)(F)C(F)(F)C(F)(F)C(F)(F)C(F)(F)C(F)(F)C(F)(F)F`, the Potency entry in assay [1], in assay [2], in assay [5], in assay [19] and in [13] was “inactive” in each case. Besides, in assay [3], the molecule was called inactive. Besides, the max response in [6] is -4.16%; in assay [7], -55.1% (inactive); in [11] it was -2.62% (inactive); in assay [12], -13.7% (inactive); in [18], -9.61% (inactive). Besides, the activation in assay [9] was 13.9% (inactive); in assay [17] it was 4% (inactive).
Regarding `COCc1cnc(C2=NC(C)(C(C)C)C(=O)N2)c(C(=O)O)c1` (stereo not given), the Potency entry in assay [1], in assay [2], in assay [20], in assay [14], in assay [15] and in assay [5] was “inactive” throughout. The Potency entry in assay [19] and in assay [13] was “inactive” each time. For the same molecule, the outcome in assay [3] and in assay [16] was inactive. The max response was -13.7% in assay [6]; 0.0113% (inactive) in assay [10]; 4.02% (inactive) in [11]; -3.54% (inactive) in [12]; -0.0309% (inactive) in [18]. The activity change % (negative = inhibition) in [8] is -1.58% (inactive). For the same molecule, in assay [17], the activation was 1.65% (inactive).
Consider `CCOc1nc(NC)nc(NC(=O)NS(=O)(=O)c2ccccc2C(=O)OC)n1`, for which the Potency result in assay [1], in assay [2], in [20], in [14], in assay [5] and in assay [19] was “inactive” throughout. The call in [3] and in assay [16] was inactive. Moreover, the max response was -10.6% in assay [6]; 20.8% (inactive) in assay [7]; -5.58% (inactive) in [10]; 13.3% (inactive) in assay [11]; 9.14% (inactive) in assay [12]; 1.05% (inactive) in [18]. Also, the activation in [9] was -5.96% (inactive); in [17], 0.873% (inactive).
In the case of `COC(=O)NS(=O)(=O)c1ccc(N)cc1`, the Potency result in assay [1], in assay [2], in assay [20], in [14], in assay [15] and in [4] was “inactive” in each case. The Potency result in assay [5], in assay [19] and in [13] was “inactive” throughout. For the same molecule, the call in assay [3] and in assay [16] was inactive. Besides, the max response is 6.39% and -8.17% in [6]; -10.8% (inactive) and -3.57% (inactive) in [7]; 0.635% (inactive) and -1.36% (inactive) in assay [10]; 9.3% (inactive) and -4.17% (inactive) in [11]; 0.196% (inactive) and -9.27% (inactive) in [12]; 2.14% (inactive) and -3.25% (inactive) in assay [18]. Also, in assay [8], the activity change % (negative = inhibition) is -3.22% (inactive) and 3.54% (inactive). Further, the activation in assay [9] is -7.42% (inactive) and -0.724% (inactive).
